Assay outcomes as filed in PubChem BioAssay.
miR-122 sensor – miR-122 Renilla sensor signal increase in Huh7, primary screen, miR-122 inhibitor project, cell-based, single point, plate reader; Huh7 miR-122 Renilla luciferase sensor, 48 h; neutral wells = 0, positive control = 100; activation (reporter increase), % at 12.5 µM; 340,000 tested, 0.3% active; AID 602342, 2012;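 active means mean replicate activation score at least 90 and every replicate individually at or above 90; inconclusive means only one of the two criteria met; inactive means neither criterion met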;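 further: higher luciferase means less miR-122 activity so hits act as miR-122 inhibitors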
Env fusion inh – inhibitors of HIV-1 Env-driven cell-cell fusion, primary screen, HeLa-JRFL effector, CEM21 target cells, luciferase | inhibition, % at 12.3 µM | AID 651610, 2012 | 360,000 tested, 1.1% active;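 active means mean replicate inhibition score of at least 50 and every replicate individually at or above 50; inconclusive means only one of the two criteria met; inactive means mean below 50 and not all replicates reaching 50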;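 further: 0% = plate neutral controls and 100% = maraviroc near 300 nM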
Wnt act – Wnt/beta-catenin pathway activators, primary screen, cell-based, plate reader, single point; Wnt/beta-catenin reporter cell assay, activator; activation, % at 9.35 µM; 300,000 tested, 1.2% active; AID 743398, 2014; in the data active means activation above about 30%, passing the limit was not always enough; inconclusive means no clear call, values can overlap the other calls;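 further: 0% = neutral control wells and 100% = positive control wells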
MITF act – activators of MITF-driven TRPM1 promoter reporter, primary screen, cell-based, SK-MEL-5, luciferase, single point; activation, % at 12.5 µM; SK-MEL-5 TRPM1-promoter luciferase, 24 h; % of positive control, neutral wells = 0; 300,000 tested, 0.75% active;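 active means mean activation of at least 80% with every replicate also reaching 80%; inconclusive means mean reaches 80% but some replicate falls short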;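 further: 0% = neutral control wells and 100% = parthenolide positive control wells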
esBAF inh – Bmi1 luciferase reporter increase in mESCs, primary screen, esBAF inhibitor project, mouse ES cells, Bmi1 luciferase knock-in, single point. 24 h; 100% = twice the neutral-well signal. reporter increase, % at 12.5 µM. 350,000 tested, 2% active; in the data active means activation above about 40%; inconclusive means no clear call, values can overlap the other calls;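 further: 0% = median of the plate's neutral control wells and 100% = double that signal; a rise in the Bmi1 reporter signal indicates esBAF inhibition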
An asterisk follows results filed as active; i = inactive; ? = inconclusive; . = no result shown; [ ] = remark or other dose. Only some compounds are listed: those with a hit (about 3.4% of all), similar ones and a draw of the others.

SMILES	miR-122 sensor	Env fusion inh	Wnt act	MITF act	esBAF inh
COc1ccccc1-n1c(SCC(=O)NCc2ccc3c(c2)OCO3)nc2cc([N+](=O)[O-])ccc21	.	.	-1	-6	.
COc1ccc(CCN2CCCC(CN(C)C(=O)c3cc(C)oc3C)C2)cc1 (configuration not stated)	-10	-72	?	75	72*
CC(C)CC(=O)Nc1ccc2c(c1)oc1ccccc12	72	-149	.	91*	62*
CC(=O)Nc1ccc2nc(NC(=O)c3cccs3)sc2c1	0	-5	0	36	-34
CC(C)NC(=O)Nc1ccc2c(c1)C(=O)N([C@@H](C)CO)C[C@@H](C)[C@@H](CN(C)Cc1ccc(Oc3ccccc3)cc1)O2	61[16.7 µM]	.	.	.	-7
Cc1ccc(S(=O)(=O)Cn2nnnc2C(c2ccc(F)cc2)N2CCCCC2)cc1 (configuration not stated)	2	.	.	8	2
CCC(=O)c1ccc(OCc2ccc(C(=O)OC)cc2)cc1	.	-29	-3	-4	60*
CCOC(=O)c1c(C)[nH]c(N=Nc2ccccc2)c1C	-5	.	.	71	89*
CCOC(=O)c1ccc2[nH]c3c(c2c1)CCCC3O (configuration not stated)	.	-23	1	24	.
Cc1cc(C)n(-c2nc3ccccc3c(=O)n2OCC(=O)OCc2ccccc2)n1	2	.	2	-14	48*
COCCN(C(=O)CCl)C(C(=O)NC1CCCCC1)c1ccccc1C (configuration not stated)	-6	60*	.	-78	.
CC(C)(C)c1nnc(N/N=C/c2cc(Br)ccc2O)n(N)c1=O	-29	4	33*	-67	.
C[C@@]12C(=O)N(Cc3ccc(F)cc3)CC(=O)N1[C@H]1c3cc(Cl)ccc3OC[C@@H]1[C@@H]2c1ccccc1	-9	77*	-3	3	-4
COc1cccc(NC(=O)COc2ccc3c(c2)CCC3)c1	.	-15	11	34	.
COCCNc1nc2cc(-c3ccccc3OC)sc2c(=O)n1C	2	50	.	.	1
Cc1noc(C)c1S(=O)(=O)Nc1ccc2c(c1)C(=O)N([C@H](C)CO)C[C@@H](C)[C@@H](CN(C)CC1CCCCC1)OCCCC[C@H](C)O2	-1[16.7 µM]	-5[16.7 µM]	.	.	2
Nc1c(-c2ccccc2)cnc2c(-c3ccccc3)cnn12	-3	-369	12	.	-55
C[C@H]1CN([C@@H](C)CO)C(=O)Cc2cc(NS(=O)(=O)c3ccccc3)ccc2O[C@@H]1CN(C)C(=O)NC1CCCCC1	-6[16.7 µM]	.	.	.	-6
Cc1ccc(/C=C/C(=O)N2CCCC(C)C2)cc1 (configuration not stated)	-4	-109	-2	88*	.
COc1ccc(N2CCN(c3ccc(NC(=O)/C=C\C(=O)O)cc3)CC2)cc1	-4	1	45*	-5	-5
C[C@@]12C(=O)N(Cc3ccccc3)CC(=O)N1[C@H]1c3cc(Cl)ccc3OC[C@@H]1[C@@H]2c1ccccc1	0	61*	-4	-5	-2
Cc1cccnc1NC(=O)COc1ccc2c(c1)CCC2	.	-96	17	100*	57*
COc1ccccc1NC(=S)Nc1cccc2cnccc12	.	58*	2	-15	.
S=C(c1ccc(-c2ccc(Cl)cc2Cl)o1)N1CCCC1	1	-20	33*	.	.
CCCC(O)(CCC)C(=O)NN(C(=O)CCl)c1ccccc1	.	85*	-6	-9	.
SMILES	miR-122 sensor	Env fusion inh	Wnt act	MITF act	esBAF inh
CNc1cnc(-c2ccsc2)cn1	0	7	0	.	?
Cc1c(CCOC(=O)C23CC4CC(CC(C)(C4)C2)C3)sc[n+]1CC(=O)c1ccccc1	5	82*	-3	-1	9
Cc1ccc(S(=O)(=O)Nc2ccc3c(c2)C(=O)N([C@H](C)CO)C[C@@H](C)[C@H](CN(C)S(=O)(=O)c2ccc(C)cc2)O3)cc1	1[16.7 µM]	1[16.7 µM]	.	.	4
Cc1nc2ccc(NC(=O)c3cccs3)cc2s1	-6	-51	25	121*	.
Nc1nnnn1/N=C/C(Br)=C/c1ccccc1	6	i	-20	-83	53*
CC(C)(C)[C@@H]1CCC(=O)N(CC[C@H](Sc2ccc(Br)cc2)c2ccccc2)CC1	.	67*	-3	-2	-5
CN1C(=O)c2cc(NC(=O)c3cscn3)ccc2OC[C@@H]2O[C@@H](CC(=O)N3CCCCC3)CC[C@H]21	-2[16.7 µM]	-14[16.7 µM]	.	.	-1
O=C1c2ccccc2C2=Nc3ccccc3SC(c3ccc(Cl)cc3)C12 (configuration not stated)	.	3	1	9	.
COc1ccc2cc(-c3cccnc3)ncc2c1	-1	-75	?	97*	33
COc1ccccc1NC(=O)CSc1nnc(CC(=O)Nc2cccc(C(F)(F)F)c2)n1C	-8	-70	.	1	-6
COc1ccc(N2CCN(C(=O)CSc3nnc(-c4cc5ccccc5cc4O)n3C)CC2)cc1	-3	77*	.	-11	-16
Cc1noc(C)c1S(=O)(=O)N(C)C[C@@H]1Oc2ccc(NC(=O)Cc3ccccc3)cc2CC(=O)N([C@@H](C)CO)C[C@@H]1C	-3[16.7 µM]	12[16.7 µM]	.	.	-11
CCOc1ccc(N(CC(=O)Nc2cc(C)cc(C)c2)S(C)(=O)=O)cc1	-8	-6	16	43	?
O=C(Cc1cccs1)N(Cc1ccco1)C1(C(=O)NC2CCCCC2)CCCCC1	8	73*	-2	2	-6
Nc1ncn([C@@H]2O[C@H](CO)[C@@H](O)[C@H]2O)c(=O)n1	-26	-385	-11	-77	67*
